Measured values as given in PubChem BioAssay AID588405 (Sanford-Burnham Center for Chemical Genomics, 2011).
The whole screen tested about 360,000 compounds, of which about 6,200 (1.7%) were called active.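 Rule for the calls: active = inhibition of at least 50% at 20 µM; inactive = the rest.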 Shown is part of a subset that was picked to be rich in actives.

Experiment: Peg3 promoter-driven luciferase inhibitors, primary screen, cell-based, HeLa, luciferase luminescence (AID 588405)
Details: HeLa PEG-Prom luciferase reporter, overnight, at 20 µM, stronger effect = higher value

inhibition, inactive:
Cc1ccc(C(=O)N2CC(=O)Nc3ccc(F)cc3C2c2ccc(F)cc2)cc1 (stereo not given) 17.9%
Cc1ccc(-c2ccc(/C=C(\C#N)C(N)=S)o2)c([N+](=O)[O-])c1 -30.5%
Cc1cccn2c(=O)c(/C=C(\C#N)S(=O)(=O)c3ccc(Cl)cc3)c(N3CCC(C(N)=O)CC3)nc12 -3.35%
CCOc1ccc(CCN2C(=S)N([C@@H](CC(C)C)CN3CCC[C@@H]3CN3C(=S)NC[C@@H]3Cc3ccc(O)cc3)C[C@@H]2Cc2ccc(O)cc2)cc1 14.3%
Cc1nc2c(c(C)nn2-c2ccccc2)c(C)c1C 21.8%
CCCCC[C@@H]1C=C(C(=O)OCC)[C@H](c2ccccc2)N1S(=O)(=O)c1ccc(C)cc1 12.8%
COc1ccc(OC)c(NC(=O)CN(C)CCOc2ccc(Br)cc2)c1 7.53%
COC(=O)Cc1ccc(OC2(C)CCN(Cc3ccc4c(c3)OCCO4)C2)cc1 (stereo not given) -18.6%
CCOC(=O)Nc1sc(C(=O)N(C)C)c(C)c1C(=O)OCC 16.3%
CCOC(=O)C1=C(CN2CCc3ccccc32)NC(=O)NC1c1cc(C)ccc1C (stereo not given) 34.6%
CC1(c2cccc([N+](=O)[O-])c2)CC(C)(C)N(C(=O)c2ccccc2)c2ccccc21 (stereo not given) 34.9%
Cc1ccc2sc(N(CCN(C)C)C(=O)/C=C/c3cccs3)nc2c1C 19.8%
O=C(C1=C(O)C(=O)N(CCOCCO)C1c1ccccn1)c1cccs1 (stereo not given) -2.88%
CC(=O)Nc1ccc(C=CC(=O)c2ccc([N+](=O)[O-])cc2)cc1 4.26%
CN[C@H]1C[C@H]2c3cc(Oc4ccccc4C)ccc3CCN2C(=O)[C@H]1[C@H](C)O -28.3%
CC(C)C[C@H]1CN([C@@H](Cc2ccccc2)CN2CCC[C@@H]2CN2C(=O)C(=O)NC[C@@H]2Cc2ccc(O)cc2)C(=O)C(=O)N1CCc1ccccc1 -8.17%
O=C(Nc1ccc(Cl)cc1)C1Cc2c(-c3ccc4c(c3)OCO4)ccnc2O1 (stereo not given) 29%
COc1ccc(NC(=O)C2(C)Cc3c(-c4cccc(NC(C)=O)c4)ccnc3O2)cc1 (stereo not given) -10.2%
CCCC[C@@H]1CN=C(N)N1CCc1cccc(F)c1 2.77%
CCc1nc2ccc(C(=O)NC3CCN(Cc4ccccc4)CC3)cn2c1N(CC)CCOC 4.85%
COc1cc(CNc2ncnc3c2ncn3[C@H]2CN(Cc3cccs3)C[C@@H](CO)O2)cc(OC)c1OC 10.1%
Cc1cc(C(C)(C)C)cc(C)c1N 6.32%
O=C(COc1ccc(-n2cnnn2)cc1)Nc1ccccc1Cl -1.45%
Cc1ccc(C(=O)NCC(=O)O)s1 13.7%
COc1ccc(-c2ccc(OC(=O)NC3CCS(=O)(=O)C3)cc2)cc1 (stereo not given) -160%
CC(C)c1cccc(-c2csc(C(O)c3ccccc3)n2)c1 (stereo not given) -103%
CC[C@]12c3[nH]c4ccc(OC)cc4c3CCN1C(=O)C(CC(=O)NCc1ccco1)C[C@@H]2C(=O)N1CCN(C(=O)C2CC2)CC1 (stereo not given in full) -6.85%
CC(C)(C)C(=O)NC(NC(=S)Nc1ccc(S(N)(=O)=O)cc1)C(Cl)(Cl)Cl (stereo not given) 17%
O=C(/C=C/[C@H]1O[C@@H](n2cnc3c(NC(=O)c4ccccc4)ncnc32)[C@H](O)[C@@H]1O)NCc1ccccc1 -2.88%
CCc1nc2ccc(C(=O)NCCNC(C)=O)cn2c1N(CC)Cc1cccc(Br)c1 5.16%
Cc1cccc2nc(CSc3nc4[nH]ncc4c(=O)n3-c3cccc(Cl)c3)cc(=O)n12 38.6%
Cc1cc(C)cc(C(=O)NCCN2CCOCC2)c1 3.53%
COc1cc(/C=C2/C(=O)ON=C2C)ccc1OCc1cccc(F)c1 45.1%
C=CC[C@@H](CC(=O)N[C@H](CO)Cc1ccccc1)C(=O)N[C@H](C)COC(=O)[C@@H](CC=C)Cc1ccc(F)cc1 12.6%
COc1ccccc1NC(=O)Nc1nc(CC(=O)Nc2ccccc2F)cs1 4.34%
O=C(O)CCN1C(=O)CC2(CCCCC2)C1=O -1.96%
O=C(Nc1ccc(F)cc1)C1CCN(C(=O)c2ccc([N+](=O)[O-])cc2)CC1 17.8%
O=S(=O)(c1ccc2c(c1)OCCO2)N1CCc2ccccc21 25.9%
COc1ccccc1NC(=O)CCC(=O)N1CC(C)Oc2ccc(C)cc21 (stereo not given) 14.5%
O=C(O)Cc1ccc(NCc2ccccc2Cl)cc1 -84.7%
COC(=O)c1ccc(CN2C(=O)C(Cc3ccccc3)ON=C2c2ncccc2C)o1 (stereo not given) 3.64%
CCc1nc2ccc(C(=O)Nc3cc(-c4ccccc4)ccc3OC)cn2c1N(CC)CC(=O)N(C)C -22.1%
CCOC(=O)/C(=N\Nc1ccccc1[N+](=O)[O-])c1csc(Nc2ccccc2)n1 20.3%
CNC(=O)c1cccc2nc3ccccc3nc12 6.22%
CC1(C(=O)NCc2ccc3c(c2)OCO3)CCN1C(=O)Cc1cccs1 (stereo not given) -1.89%
CCc1nc2ccc(C(=O)NCc3ccc(OC)cc3)cn2c1N(CC)Cc1cccc(Br)c1 19.4%
CN1C[C@@H](CO)O[C@@H](n2cnc3c(N4CCN(CCO)CC4)ncnc32)C1 8.41%
O=C(Nc1ccc(S(=O)(=O)Nc2nccs2)cc1)c1cc(-c2ccncc2)nc2ccccc12 11.9%
CCOP(=O)(OCC)C(Cc1ccccc1)N=C(c1ccccc1)c1ccccc1 (stereo not given) 41.3%
CC(C)c1cccc(C(C)C)c1Nc1cn[nH]c1 9.45%
CCNC(=O)C1(C)CCN(Cc2ccc(C(=O)OCC)o2)C1 (stereo not given) 2.73%
COC(=O)C1=C(C)N(Cc2ccccc2)C(=NCCCOC(C)C)N[C@H]1c1ccccc1 -9.14%
CC(=O)NC(c1ccccc1)c1nc(-c2cccc(C(C)C)c2)cs1 (stereo not given) 4.34%
CN(C)S(=O)(=O)c1cccc(C(=O)OCC(=O)N2CCCC2=O)c1 -2.53%
CC(C)Cn1c(N)c(C(=O)COC(=O)CN2C(=O)C3CC=CCC3C2=O)c(=O)n(C)c1=O (stereo not given) 21.8%
O=C(O)CSc1c2c(nc3cc(C(=O)Nc4cccc(C(F)(F)F)c4)ccc13)CCCC2 13.5%
COc1ccc(S(=O)(=O)N2CCCCC2)cc1NC(=O)c1cc([N+](=O)[O-])ccc1N1CCOCC1 13.5%
Cc1nc(N=C(N)N)nc2c(C)cccc12 20.3%
CCOC(=O)c1ccc(NC(=O)c2nc[nH]c2C(=O)NCc2ccccc2)cc1 32.4%
COc1ccc(NS(=O)(=O)c2cc3c(cc2C)N(C(C)=O)CCO3)cc1 9.24%
Cc1ccccc1S(=O)(=O)NC(=O)C1(C)CCN1C(=O)Cc1ccc(Cl)cc1Cl (stereo not given) 3.83%
O=C1c2ccccc2-c2ccccc2NC1O (stereo not given) -8.48%
COc1cccc(CNc2nc3cc(-c4csc5ccccc45)sc3c(=O)n2C)c1 -0.35%
COc1ccccc1N1CCN(/N=C\C(Br)=C\c2ccccc2)CC1 -183%
COc1ccc(S(=O)(=O)N2C[C@H]3CON(C)[C@H]3C[C@H]2c2cccc(Br)c2)cc1 6.82%
CCc1ccc([C@@H]2CC(=O)[C@@H]3CN(S(=O)(=O)c4ccc(C)cc4)[C@H](c4ccc(Cl)cc4)C[C@@H]3N2S(=O)(=O)c2ccc(C)cc2)cc1 15.4%
Cc1ccc(F)c(S(=O)(=O)NC(=O)C2(C)CCN2C(=O)c2ccco2)c1 (stereo not given) -1.32%
O=C1c2ccccc2C(c2nc3ccccc3[nH]2)N1c1ccccc1 (stereo not given) 2.93%
CCN(CC)C(=O)C1CCCN(Cc2cccc(Cl)c2)C1 (stereo not given) 3.55%
O=C(Nc1ccc(OCCO)cc1)c1csc([C@H]2C[C@H](O)[C@@H](CO)O2)n1 14.9%

inhibition, active:
COc1cccc2c1C(=O)c1c(O)c3c(c(O)c1C2=O)CC(O)(C(C)=NNC(=O)c1ccc(Cl)c(Cl)c1)CC3OC1CC(N)C(O)C(C)O1 (stereo not given) 98.3%
CC(C)(C)c1cc(C(=O)N/N=C/c2ccc([N+](=O)[O-])s2)n[nH]1 50.6%
NC(N)=N/N=C/c1ccc(OCc2ccc(Cl)cc2Cl)cc1 99.3%
Cc1ccc2nc(-c3ccc(Br)cc3)cn2c1 55.6%
COc1ccc(-c2nc(N)ncc2-c2ccc(Cl)cc2)c(O)c1 53.7%
O=C(C[C@H]1C[C@H](C(=O)N2CCOCC2)[C@@]2(CCC3CCCC3)c3[nH]c4ccc(Cl)cc4c3CCN2C1=O)NCc1ccco1 61.1%
O=C(Cc1csc(Nc2nc(=S)[nH]c3ccccc23)n1)NCCCN1CCN(c2cccc(Cl)c2)CC1 53.1%
CN(C)C(=O)c1cccc(-c2cnc3sc(NCc4ccc5c(c4)OCO5)nn23)c1 50.3%
CCOC(=O)c1c(-c2ccccc2)oc2cc(Br)c(O)c(C=O)c12 69.1%
CCOC(=O)Nc1ccc2c(c1)N(C(=O)CCCl)c1ccccc1[S@]2=O 84.1%
CCOc1ccc2nc(Cl)c(C3CC(c4ccccc4)=NN3C(=O)c3cccs3)cc2c1 (stereo not given) 55.1%
O=[N+]([O-])c1cc(S(=O)(=O)Nc2cccc(Cl)c2)ccc1N=Nc1c(O)[nH]c2ccccc12 65.1%
COc1ccc2c(c1OC)C(=O)OC2Nc1nc(-c2ccccc2)cs1 (stereo not given) 104%
CCN1CCC2(CC1)N=C(c1ccc(F)cc1)C(=S)N2C(=O)c1ccc(C)cc1 90%
O=C(CCl)Nc1ccc(Sc2ccc(NC(=O)CCl)cc2)cc1 99.8%
